High-throughput results as filed in PubChem BioAssay.
Most compounds without a hit are left out; they make up all but 0.9% or so of the library.
L3MBTL1 inh: qHTS Assay for the Inhibitors of L3MBTL1. AlphaScreen L3MBTL1–H3K9me1 peptide binding. Potency, µM (titrated, usually from 57.1 µM), for inactives: at the top dose activity, negative = inhibition, most hits filed as inhibitors. actives 0.66% (n = 230,000); also: potency is read from the fitted curve at half-maximal effect; nearly all actives have a fitted effect of over 60% in size
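Displacement of a biotinylated histone H3(1-15) peptide monomethylated at Lys9 (75 nM) from L3MBTL1 (50 nM) was measured by AlphaScreen after a 30 min room-temperature compound incubation; cefsulodin titration served as intraplate control.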
Six1-Eya2 blk: qHTS Assay for Inhibitors of the Six1/Eya2 Interaction; activity change, % (test concentration not listed); AlphaScreen GST-Six1/His-Eya2 binding, biochemical; stronger effect = lower value; actives 0.56% (n = 360,000); Homeobox protein SIX1 (Homo sapiens) + Protein phosphatase EYA2 (Homo sapiens), …; AID 651725, 2012; in the data active = activity change below about -65%; inconclusive = mostly about -30% to -63%
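AlphaScreen with GST-Six1 and His-Eya2 (5X mix: 250 nM and 500 nM), glutathione donor and nickel acceptor beads; buffer 50 mM Tris pH 8.0, 300 mM NaCl, 1 mM TCEP; 1 h at 37 C in the dark.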
B2AR arrestin: qHTS assay of beta-arrestin-biased ligands of beta2-adrenergic receptor. Beta-2 adrenergic receptor (Homo sapiens), P07550. beta-arrestin recruitment to beta2AR, cell-based reporter. Potency, µM (highest dose often 46.1 µM), without a hit: top-dose activation, usual class: activators. actives 0.02% (n = 330,000);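 also: potency is read from the fitted curve at half-maximal effect; 0% = DMSO controls and full agonism = EC100 isoproterenol or metaproterenol; nearly all actives have a fitted effect of over 65% in size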
Target sequence (P07550 whole entry, looked up): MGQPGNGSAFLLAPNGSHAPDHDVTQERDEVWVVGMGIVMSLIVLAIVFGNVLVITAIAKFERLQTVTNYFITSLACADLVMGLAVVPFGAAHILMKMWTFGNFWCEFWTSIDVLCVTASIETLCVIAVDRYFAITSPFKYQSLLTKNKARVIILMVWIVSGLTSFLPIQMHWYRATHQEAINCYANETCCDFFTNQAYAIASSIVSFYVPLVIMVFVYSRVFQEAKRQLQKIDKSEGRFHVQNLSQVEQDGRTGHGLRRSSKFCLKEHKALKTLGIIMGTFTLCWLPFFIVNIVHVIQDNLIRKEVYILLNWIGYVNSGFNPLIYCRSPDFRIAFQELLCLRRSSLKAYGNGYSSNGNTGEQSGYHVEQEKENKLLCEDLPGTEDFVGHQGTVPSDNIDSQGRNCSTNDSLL
CtBP-E1A inh: qHTS Assay for Inhibitors of the CtBP/E1A Interaction. CtBP / adenovirus E1A interaction (AlphaScreen). AlphaScreen GST-E1A/His-CtBP binding, 1536-well; stronger effect = lower value. AID 651724, 2012. activity change, % (concentration not given with the values). actives 0.49% (n = 340,000); in the data active = activity change below about -65%; inconclusive = mostly about -30% to -63%
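Protein mix (5X: 125 nM each GST-E1A, His-CtBP) was incubated with pinned compound 2 h at 37 deg C in dark, in 50 mM Tris pH 8.0 buffer with 300 mM NaCl. Glutathione donor and nickel acceptor beads followed; AlphaScreen signal read after 1 h.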
Eya2 inh: qHTS Assay for Inhibitors of the Phosphatase Activity of Eya2. Protein phosphatase EYA2 (Homo sapiens), O00167. recombinant Eya2, OMFP fluorescence dephosphorylation (OMFP is methylfluorescein phosphate). Potency, µM (highest dose often 76.9 µM), inactives show top-dose activity, negative = inhibition, hits mostly inhibitors. actives 0.006% (n = 330,000); also: potency is read from the fitted curve at half-maximal effect
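Eya2 (0.2 uM) preincubated 10 min at ambient with compound, then OMFP substrate added at 50 uM; 10 min reaction in 50 mM HEPES pH 7.5, 50 mM NaCl, 5 uM MgCl2, 0.05% BSA, 1 mM DTT. Fluorescence read at Ex 485/Em 525 nm.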
Starred values were filed as active, the others as inactive; ? = inconclusive; · = no result given; [ ] = another dose, or the depositor's remark. Unless noted, calls follow the shape of the dose curve; as a rule, active = well fitted curve in the direction sought with a large enough effect; inconclusive = small, poorly fitted or top-dose-only effect, or another doubt; inactive = no such curve, though single readings can be large; an effect the other way counts as inactive or inconclusive. Unless noted, % is scaled to controls: 0 for no effect and ±100 for the full control effect.

SMILES	L3MBTL1 inh	Six1-Eya2 blk	B2AR arrestin	CtBP-E1A inh	Eya2 inh
CCc1nc2ccc(C(=O)N(C)Cc3ccco3)cn2c1N(C)CCCc1ccccc1	·	-10	·	-26	·
CCOc1cccc(C2C(C#N)=C(N)Oc3cc(C)[nH]c(=O)c32)c1OCC (stereo unspecified)	-3%	1	0%	·	?
CCCCn1c(N)c(N(CC(C)C)C(=O)c2ccc(Cl)c(S(=O)(=O)N3CCCC3)c2)c(=O)[nH]c1=O	-7%	11	0%	-8	18%
CCC(c1nnc(SCC(=O)NC23CC4CC(CC(C4)C2)C3)o1)N(C)C (stereo unspecified)	·	4	0%	3	3%
O=c1c2ccccc2nc2c3ccccc3c(NCc3ccccn3)nn12	3%	?	0%	-69*	-23%
CN(C)c1ccc(/C=C/C(=O)c2cc(Cl)ccc2O)cc1	32µM*	-16	-1%	·	?
O=C(CSc1nc(=O)n2ccccc2n1)N1CCCc2ccccc21	7%	-2	0%	-2	33%
O=c1cc(-c2ccc(O)c(-c3c(O)cc(O)c4c(=O)cc(-c5ccc(O)cc5)oc34)c2)oc2cc(O)cc(O)c12	-17%	-21	1%	-68*	2%
CCOC(=O)C1(C)CCN1C(=O)c1cccc(C#N)c1 (stereo unspecified)	·	1	·	6	·
CN=c1scc(-c2ccccc2F)n1/N=C/c1ccc[nH]1	·	-28	0%	-24	1%
CCOC(=O)C1(C)CCCN(C(=O)c2ccc(F)cc2Cl)C1 (stereo unspecified)	·	1	·	-3	·
CN(C)c1ccc(C=NC(CO)C(O)c2ccc([N+](=O)[O-])cc2)cc1 (stereo unspecified)	·	6	-1%	-2	8%
CC(C)(C)c1c(Cl)c(O)c(-c2ccccc2)c(=O)n1-c1ccccc1	32µM*	-24	0%	0	10%
Cc1noc(NS(=O)(=O)c2ccc(NC(=O)CSc3nnc4c(n3)[nH]c3ccccc34)cc2)c1C	-6%	-88*	-1%	-90*	0%
COc1ccc2o/c(=N/NC(=O)c3cccs3)c(C(N)=O)cc2c1	·	?	0%	-83*	-10%
CC(C)(C)NC(=O)C(c1ccc(F)cc1)N(Cc1ccccc1Cl)C(=O)c1ccn[nH]1 (stereo unspecified)	4%	-1	1µM*	·	-1%
COc1cccc(/C=N/NC(=O)C(C)n2nc(C)c([N+](=O)[O-])c2C)c1O (stereo unspecified)	-12%	-89*	0%	-66*	-6%
N#Cc1ccc2c(c1)C[C@]1(CCCCN3C(=O)c4ccccc4C3=O)Oc3c(c(=O)oc4ccccc34)C2O1	·	·	0%[9.22 µM]	·	4%[15.4 µM]
O=C(CCc1ccccc1O)N/N=C/c1ccc(Sc2cccc3cccnc23)o1	·	-88*	0%	-92*	-15%
O=C(NCc1cccs1)c1ccc(Cl)c(S(=O)(=O)N2CCOCC2)c1	·	-7	·	-2	·
CN1c2ccc([N+](=O)[O-])cc2N(C)C1(C)c1ccccc1 (stereo unspecified)	14µM*	-76*	0%	-80*	-19%
CC(C(=O)O)N1C(=O)/C(=C/C=C/c2ccco2)SC1=S (stereo unspecified)	1.1µM*	-74*	0%	-7	13%
O=C(CN1CC(=O)Oc2ccccc21)OCC(=O)c1ccc(F)cc1	18µM*	-75*	0%	?	9%
CN1CCc2c(sc3c2C(=O)NC(c2ccccn2)N3)C1 (stereo unspecified)	?	-67*	0%	?	7%
CCCN(CC(=O)Nc1ccccc1OC)C(=O)c1ccc2c(c1)NC(=O)C(C)S2 (stereo unspecified)	1%	8	0%	1	-3%
SMILES	L3MBTL1 inh	Six1-Eya2 blk	B2AR arrestin	CtBP-E1A inh	Eya2 inh
Cc1c(/C=N/NC(=O)c2ccccc2O)c2ccccn2c1C(=O)c1ccc(F)cc1	?	?	-1%	2	4%
COc1cc(/C=C/c2sc3ccccc3[n+]2CCCS(=O)(=O)[O-])ccc1O	28µM*	-11	0%	-5	4%
O=C(C[n+]1ccccc1)N/N=C/c1ccc(C(=O)O)cc1	-16%	0	0%	-9	14%
NC(Cc1ccccc1)c1csc(Nc2ccc(C(=O)NCCCO)cn2)n1 (stereo unspecified)	·	-66*	·	-82*	·
Cc1ccc(/C=N/NC(=O)C2CC(=O)N(c3ccccc3)C2)s1 (stereo unspecified)	0%	16	-1%	0	3%
CN(C)/C=C/C(=O)c1ccc(-n2cccc2)cc1	-13%	-5	0%	-7	-1%
CCOC(=O)C1=C(C)NC(C)=C(C(=O)OCC)C1c1c(F)c(F)c(F)c(F)c1F	·	·	·	·	-24%
CC(=O)Nc1ccc(S(=O)(=O)Nc2nc3ccccc3nc2Nc2ccc(C(=O)O)c(O)c2)cc1	3.2µM*	?	-1%	?	6%
O=[N+]([O-])c1cccc(S(=O)(=O)NC2CC3CCC2C3)c1 (stereo unspecified)	-1%[2.29 µM]	-2	0%	0	-12%
CCCCCC(=O)N1C[C@@H](O)[C@H](n2cc(COC(=O)c3ccccc3)nn2)C[C@@H]1c1ccc(OC)cc1	·	-5	·	2	·
Nc1ncnc(N2CCOCC2)n1	·	5	·	-3	·
Cc1nnc(N/N=C/c2c(Cl)cccc2Cl)n1N	-15%	12	1%	3	9%
Nc1nc(-c2ccccc2)c(N=Nc2ccccc2Cl)s1	28µM*	-76*	0%	-67*	-23%
COc1ccc(C(=O)NC(C)CCc2ccccc2)c(O)c1 (stereo unspecified)	·	11	0%	9	12%
O=C(NC1=C(Nc2ccc(Cl)cc2)C(=O)c2ccccc2C1=O)c1ccccc1	-27%	?	-1%	?	-1%
COC(=O)c1cc(S(=O)(=O)N2CCCCC2)c[nH]1	·	5	0%	·	3%
Cc1c(CCC(=O)O)c(=O)oc2c(C)c3occ(-c4ccc(Br)cc4)c3cc12	·	-85*	0%	-84*	-3%
O=C(CSCc1cccc(Br)c1)N=Nc1c(O)[nH]c2ccccc12	-7%	-11	-1%	-18	2%
CCc1ccc([C@@H]2C[C@H]3[C@@H](CN2S(=O)(=O)c2ccc(C)cc2)C(=O)C[C@@H](c2ccccc2F)N3S(=O)(=O)c2ccc(C)cc2)cc1	·	-3	·	-1	·
COc1cc2[nH]c(=S)nc(NCc3cccc(Cl)c3)c2cc1OC	·	?	0%	·	13%
COc1cccc(NC(=O)C2(C)CCN2CCc2ccccc2)c1 (stereo unspecified)	·	8	·	10	·
O=C(N/N=C/c1cc(Cl)ccc1O)c1ccccc1Br	·	-70*	0%	-90*	-14%
C/C(=N/Nc1ccc(C(=O)O)cc1)c1ccc2c(c1)Nc1ccccc1S2	·	-9	·	-5	·
COc1cc([N+](=O)[O-])cc(/C=N/NC(=O)c2cccnc2)c1O	14µM*	-90*	-1%	-92*	10%
